According to PubChem BioAssay AID1508600 (Functional Genomics Laboratory (NCATS/FGL), 2020):
The campaign covered roughly 53,000 sequences. About 3,700 (7%) were called active.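 The calls were made as follows: active = gene knockdowns whose robust z-score for IL-1 alpha signal is at least 2 or at most -2, so actives lie on both sides; inactive = the rest.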 Many of the other results were omitted from the sample, so actives are more common in it than they were.

Assay: Components of the Cytosolic LPS Sensing Pathway: Gene Identification via Genome-wide siRNA Screen;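 also: robust z of the log signal after scaling to non-targeting control siRNA wells of the plate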
Settings: RAW264.7 macrophages, IL-1a HTRF, actives lie on both sides, screened at 100 nM (by protocol), cells primed 5 h with Pam3CSK4 first
Summary of the method: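 Cells (RAW264.7, 1×10^4 per well) were transfected with siRNA at 100 nM and cultured 48h at 37 degrees C. Pam3CSK4 was added for 5 hours; LipidA transfection followed for 24 hour. IL-1a was then measured by HTRF.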

Sequence	z-score
GCAGAUAGCCCACGUCAUUTT against Nfkb2	0.881 (inactive)
GGUAUUUAGAAACAUCAGUTT against Wls	-2.16 (active)
GGUCUUUGAGGAAAGAGGUTT against Hemk1	-1.59 (inactive)
GGGUUAAGGUAGUUUCUAATT against 4930579C12Rik	0.613 (inactive)
GGGAAUAUUCAGUUGACAATT against Iigp1	-1.14 (inactive)
GGACCUGCUCUUGGUCAUUTT against Fam118a	0.461 (inactive)
GCUCUAUAUCCAGGAAACUTT against Krtap6-2	0.0521 (inactive)
GGCUUUCAAGCUAACUGAUTT against Sf3b2	-2.39 (active)
GUUAACCCUGAGCCUAAACTT against Spata3	0.356 (inactive)
GGAGAUGAAAUCUACAAAUTT against Igfbp1	-0.592 (inactive)
GGUACCUGAGGUAGAAAAGTT against Pnma3	-2.5 (active)
GCCUCUCUCUAUCUAUGCATT against Tob2	-2.2 (active)
GGUACAAACUCUCCCUAGATT against Ube2c	-1.29 (inactive)
CGGCUCCAGGCAAAUAUGGTT against Ezh1	-1.64 (inactive)
CCAAUGGAACAUUAAGUGATT against Psma1	-0.485 (inactive)
GGAAGCUGUCUUCAAGUCCTT against Phf7	-1.3 (inactive)
CCGAGACAUAUACAAAGGATT against Klkb1	-0.36 (inactive)
GCUCCAGCUUGCACUCUUGTT against Trp53i13	1.36 (inactive)
CCAUUGAUAUUAAAUCGCUTT against Pik3cg	-0.244 (inactive)
GGAGAAUUAACUGUUCCUCTT against Kcnmb2	2.23 (active)
GGUGAAAGGAGUCAGUCUATT against Agtrap	-0.013 (inactive)
GGACCAGCUAAAUAUUAGUTT against Rgs2	-0.315 (inactive)

Sequence	z-score
CCCUAAUGAAUGGUCUCAUTT against Tmem74	-0.176 (inactive)
UCCAAGCUGUUGUUUAUACTT against Acsl1	-0.0655 (inactive)
GGUGUUUUCCAACAUCCUCTT against Ccrl2	3.06 (active)
GGAACAUAACUCUUGUAUATT against Dhx35	-1.52 (inactive)
GCCAGUUGUGACAAAACUATT against Abca1	-1.22 (inactive)
GCACAGAGGAUGUACGUUATT against Cstad	-0.665 (inactive)
CCUCUUCUGCGCGGAUUUGTT against Ffar4	0.708 (inactive)
GGACAGUGUGUUUUCUUGUTT against Ankle1	0.551 (inactive)
GGGAGAGUGUUUGUUCAUUTT against Dusp1	-0.082 (inactive)
GGACAGAGGACAAGCAGAATT against Ghrl	-0.532 (inactive)
GGUCUGAGUUUUAAACAGUTT against Gmfb	1.13 (inactive)
GCAUCAUUAAGUGCUACCGTT against Pcdhac2	-0.263 (inactive)
GGAAGAAUCGGAUCAAGAUTT against Dpep2	0.153 (inactive)
GGCCUCAUCUUGAAUAUUUTT against Hsd17b3	-1 (inactive)
GGUGCUGGAGAAGAACAUGTT against Map2k3	1.51 (inactive)
GCCAUAUGAUAAUAUAGAGTT against Gbp6	-0.574 (inactive)
GGCCUGCCGGAGAUAAAGATT against Tex43	-0.759 (inactive)
CGUAUACUGUGAUUGAUAUTT against Lcn5	-0.647 (inactive)
GCAUGAGGAAAAAUCUUCATT against Neurod4	-0.158 (inactive)
GGCUGAAAAAAGUGGAGAATT against Sh3bgr	2.12 (active)
GCCAAGGUUAUCAUGAAUGTT against F13a1	-0.141 (inactive)
GCCUUAGGCAUUUAGAUUUTT against Zbed4	1.33 (inactive)

Sequence	z-score
GGCCUACCUUACCCUAAGATT against Adam32	0.513 (inactive)
GCAGUAAAAUGACAUUUGGTT against Dennd6b	0.694 (inactive)
GGAUGUUUUAACUUGGAAATT against Sema5a	2.25 (active)
CCCAUCCAAUGCUUAUGUGTT against Scg5	-0.421 (inactive)
GGAACCUAUCCAAGAAGUATT against Ckap2	0.428 (inactive)
GCCAAGCUUGUCCAUUGAUTT against Akap9	-0.443 (inactive)
GCCAAAUGAGUCAGAUACUTT against Ak3	-0.402 (inactive)
GCAGGUACUAUUUGUGACGTT against Olfr30	1.07 (inactive)
GCUCAUUGAGUACAAGACCTT against Ndufs2	1.76 (inactive)
GGAAGAGACUUAUAAUGGUTT against Olfr1214	1.28 (inactive)
GCUACCUCAACAUGGAUGCTT against Pcca	1.16 (inactive)
GGCUUUUUCCACAUGUGCCTT against Olfr514	-2.29 (active)
CGUGGCUAAACAAAGAGCUTT against Sass6	-0.841 (inactive)
GGCAUAUGUUGAAACUAUUTT against Sel1l3	1.29 (inactive)
GGACUUUCUGAGUAAGAAUTT against Coa8	-0.873 (inactive)
CGCAGGUAUACAGGACUGCTT against Rhox8	2.33 (active)
GGAAGAAGAAGAUAAAGCGTT against Grk6	0.184 (inactive)
GCAUGGAGAUUCUGUGCGGTT against Trim45	-1.13 (inactive)
CCUAGUAGCCGAGAAACAUTT against Olfr1137	-0.705 (inactive)
GGUUUCUAUAAAUCUCCCUTT against Eif4b	0.895 (inactive)
CGAAUAUGGUAUUCACUCATT against Skint4	0.157 (inactive)
GGUGAAAAGAUCAGAAUACTT against Fahd1	-1.03 (inactive)

Sequence	z-score
GGAAGACAUUCACGAUUGUTT against Deptor	-0.0976 (inactive)
GCUAUCCUCAAUUGCACACTT against Atxn3	1.49 (inactive)
GGACGUGACAGACAUUAUUTT against Htr5b	-2.81 (active)
GGUUAAAGGUCAGAUUUAGTT against Dapk2	2.54 (active)
GGUGAUACCUCUGUCCUGGTT against Exosc5	-1.17 (inactive)
GGAGUUUGUGAAUAAAUGUTT against Map2k2	0.177 (inactive)
CGAGAAUACCAAACUCGUGTT against Usp17ld	-0.255 (inactive)
GCUGGAAGAUAGUGCUUUUTT against Itpr1	5.23 (active)
GGUCUUACCUUUUGAAAAATT against Mtbp	0.0999 (inactive)
CCACUUCCAUAGAGAUUUUTT against Tmx3	2.93 (active)
GCCGAUGACACUAUCUACCTT against Cryz	0.465 (inactive)
GGUUAAUGAGCUCUGUAAATT against Pknox1	-0.508 (inactive)
GGAAUGAGUUAGAAUAGCGTT against BC004004	-0.923 (inactive)
GGAGAUUUUGGUGGCUAUUTT against Uqcrfs1	-1.1 (inactive)
GCUGGUUACAUAAAGCUACTT against Slc25a51	0.0694 (inactive)
GACUGCUUCCUUCUGACUGTT against Olfr399	-0.575 (inactive)
GGGCUAUCCUUCUGAAUUUTT against Csnk1d	1.46 (inactive)
GGAGAUAACAGAUCUGUUUTT against Fam114a2	-0.843 (inactive)
GGUUAAUAAUGCGACAGCATT against Rbfox1	0.00257 (inactive)
CUCCCUGGCAUUAAUCCGUTT against Tepp	0.0788 (inactive)
GCUAACGAAGGUAGUGUACTT against Gtpbp8	3.34 (active)
GCAGUCCAAAAAAUUCGGUTT against Stox2	-2.15 (active)

Sequence	z-score
GGAAAAACUGCUAGAUCUATT against As3mt	1.49 (inactive)
CCAACCACAGGAUCAGAUGTT against Prrg4	0.556 (inactive)
GGCCUUUUCUUCUUUUUGUTT against Mill1	0.653 (inactive)
CGGGCAGCUAGAUUUCCAATT against S100a11	2.86 (active)
GUCCCACUGUCCAGUUACATT against Gm9946	-0.565 (inactive)
GCGAACUCCUCUUUAGGCATT against Chrng	-0.594 (inactive)
GGAAAAAGAACACCUUUUATT against Ints6l	-0.74 (inactive)
GGAGACUAUUUCAUCUACUTT against Tnfsf15	0.347 (inactive)
CCACUAUUUAAUCUUACCGTT against Hoxc13	0.175 (inactive)
GGUCUAUUUGACCUCUUAATT against Bcl2l13	2.22 (active)
GCCAAACUGCGUCUGAAUGTT against Rras	0.62 (inactive)
GGGUCACGGGAACUCAAAATT against Mlf1	-0.608 (inactive)
GGAGUUUGGUAAAAUUGACTT against Dhrs7	-1.7 (inactive)
GCUGUCCAAGUACGAGACATT against Atoh7	0.0721 (inactive)
GCCAGAGAUUCCUCAACGATT against Rpp21	-2.48 (active)
GGUUUUCACUAUUUCAACUTT against Olfr187	-1.06 (inactive)
GCGGAGAGAUCAAAGCGAUTT against Iltifb	-2.05 (active)
GCUACAGUAGUAAGACUAATT against Usp53	2.67 (active)
CCAAACAAUGUUGUUUAGGTT against Rilpl1	-0.965 (inactive)
CCUAUGUUUGGUGAUUAUGTT against Alg6	0.264 (inactive)
